Reference: paper PMC12820563, “FoxP3 forms a head-to-head dimer in vivo and stabilizes its multimerization on adjacent microsatellites”
Whole data set: some 16,000 sequences, median “rpm ratio (pull-down/input)” near 0.94, cut for the highest 2% near 1.7. The sample holds the highest values, similar sequences and a random draw of the others, so the mix is not that of the screen.

Each sequence was assayed against T1, MBP-FoxP1dN (Mus musculus, UniProt P58462 326-579) (assay: PD-seq (MBP pull-down with sequencing); 20 mM Tris-HCl pH 7.5, 100 mM NaCl, 1.5 mM MgCl2, 0.4 uM protein, 0.1 uM dsDNA library, 30 min, room temperature, amylose pull-down; high values mean tight binding). Settings: protein: recombinant; tags: His6-MBP; chain copies: 2; dsDNA, one strand shown.
T1 sequence: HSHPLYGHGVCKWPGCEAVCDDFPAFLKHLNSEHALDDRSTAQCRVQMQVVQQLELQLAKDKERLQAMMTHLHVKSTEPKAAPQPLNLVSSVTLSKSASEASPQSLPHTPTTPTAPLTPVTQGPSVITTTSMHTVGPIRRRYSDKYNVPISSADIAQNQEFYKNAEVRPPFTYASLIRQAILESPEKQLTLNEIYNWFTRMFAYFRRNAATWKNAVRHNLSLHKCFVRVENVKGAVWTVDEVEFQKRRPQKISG
Outline: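 Amylose resin was used to capture complexes formed during 30 min at room temperature in Tris pH 7.5 buffer with NaCl and MgCl2 between 0.4 µM His6-MBP-tagged mouse FoxP3 or FoxP1 fragment lacking the N-terminus, expressed in E. coli, and 0.1 µM Klenow-filled double-stranded degenerate DNA library. After three washes, the DNA was released with proteinase K, barcoded by PCR and sequenced on Illumina. Binding is pooled-replicate reads-per-million enrichment, pull-down over input.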

Row | Sequence | binding signal
1 | GATGATTGTTCTCCCAGCTGATGAATTACCAATTTCGAGTAAACAAATTTTCCTAATCTTTCTGTTCAAGCGCCATCTAC | 1.13 RPM ratio (pull-down/input)
2 | GATGATTGTTCTCCCAGCTGATGAATTAACAAGGTCGAGTAAACAAATTTTCCTAATCTTTCTGTTCAAGCGCCATCTAC | 1 RPM ratio (pull-down/input)
3 | GATGATTGTTCTCCCAGCTGATGAATTTTCACAATCGAGTAAACAAATTTTCCTAATCTTTCTGTTCAAGCGCCATCTAC | 1.29 RPM ratio (pull-down/input)
4 | GATGATTGTTCTCCCAGCTGATGAATTGAAAAAATCGAGTAAACAAATTTTCCTAATCTTTCTGTTCAAGCGCCATCTAC | 1.03 RPM ratio (pull-down/input)
5 | GATGATTGTTCTCCCAGCTGATGAATTGTGAAAGTCGAGTAAACAAATTTTCCTAATCTTTCTGTTCAAGCGCCATCTAC | 1.01 RPM ratio (pull-down/input)
6 | GATGATTGTTCTCCCAGCTGATGAATTGCGTGCCTCGAGTAAACAAATTTTCCTAATCTTTCTGTTCAAGCGCCATCTAC | 1.09 RPM ratio (pull-down/input)
7 | GATGATTGTTCTCCCAGCTGATGAATTTAGTGAATCGAGTAAACAAATTTTCCTAATCTTTCTGTTCAAGCGCCATCTAC | 0.958 RPM ratio (pull-down/input)
8 | GATGATTGTTCTCCCAGCTGATGAATTAATTCCTTCGAGTAAACAAATTTTCCTAATCTTTCTGTTCAAGCGCCATCTAC | 0.955 RPM ratio (pull-down/input)
9 | GATGATTGTTCTCCCAGCTGATGAATTTTGAATATCGAGTAAACAAATTTTCCTAATCTTTCTGTTCAAGCGCCATCTAC | 1.07 RPM ratio (pull-down/input)
10 | GATGATTGTTCTCCCAGCTGATGAATTTCAACATTCGAGTAAACAAATTTTCCTAATCTTTCTGTTCAAGCGCCATCTAC | 0.964 RPM ratio (pull-down/input)
11 | GATGATTGTTCTCCCAGCTGATGAATTTGACTTGTCGAGTAAACAAATTTTCCTAATCTTTCTGTTCAAGCGCCATCTAC | 0.82 RPM ratio (pull-down/input)
12 | GATGATTGTTCTCCCAGCTGATGAATTTGTTGTCTCGAGTAAACAAATTTTCCTAATCTTTCTGTTCAAGCGCCATCTAC | 2.42 RPM ratio (pull-down/input)
13 | GATGATTGTTCTCCCAGCTGATGAATTACAAAATTCGAGTAAACAAATTTTCCTAATCTTTCTGTTCAAGCGCCATCTAC | 1.37 RPM ratio (pull-down/input)
14 | GATGATTGTTCTCCCAGCTGATGAATTATTATTGTCGAGTAAACAAATTTTCCTAATCTTTCTGTTCAAGCGCCATCTAC | 3.2 RPM ratio (pull-down/input)
15 | GATGATTGTTCTCCCAGCTGATGAATTTGCATCCTCGAGTAAACAAATTTTCCTAATCTTTCTGTTCAAGCGCCATCTAC | 1.77 RPM ratio (pull-down/input)
16 | GATGATTGTTCTCCCAGCTGATGAATTGTCACCATCGAGTAAACAAATTTTCCTAATCTTTCTGTTCAAGCGCCATCTAC | 1.13 RPM ratio (pull-down/input)
17 | GATGATTGTTCTCCCAGCTGATGAATTTGACGTATCGAGTAAACAAATTTTCCTAATCTTTCTGTTCAAGCGCCATCTAC | 0.962 RPM ratio (pull-down/input)

Row | Sequence | binding signal
18 | GATGATTGTTCTCCCAGCTGATGAATTCGTGTTTTCGAGTAAACAAATTTTCCTAATCTTTCTGTTCAAGCGCCATCTAC | 2.29 RPM ratio (pull-down/input)
19 | GATGATTGTTCTCCCAGCTGATGAATTCCTGATTTCGAGTAAACAAATTTTCCTAATCTTTCTGTTCAAGCGCCATCTAC | 1.02 RPM ratio (pull-down/input)
20 | GATGATTGTTCTCCCAGCTGATGAATTTATTAAATCGAGTAAACAAATTTTCCTAATCTTTCTGTTCAAGCGCCATCTAC | 1.39 RPM ratio (pull-down/input)
21 | GATGATTGTTCTCCCAGCTGATGAATTTTTTGGTTCGAGTAAACAAATTTTCCTAATCTTTCTGTTCAAGCGCCATCTAC | 1.01 RPM ratio (pull-down/input)
22 | GATGATTGTTCTCCCAGCTGATGAATTATAAGTATCGAGTAAACAAATTTTCCTAATCTTTCTGTTCAAGCGCCATCTAC | 1.19 RPM ratio (pull-down/input)
23 | GATGATTGTTCTCCCAGCTGATGAATTGACGAACTCGAGTAAACAAATTTTCCTAATCTTTCTGTTCAAGCGCCATCTAC | 1.03 RPM ratio (pull-down/input)
24 | GATGATTGTTCTCCCAGCTGATGAATTTCGAATCTCGAGTAAACAAATTTTCCTAATCTTTCTGTTCAAGCGCCATCTAC | 0.83 RPM ratio (pull-down/input)
25 | GATGATTGTTCTCCCAGCTGATGAATTATGATTCTCGAGTAAACAAATTTTCCTAATCTTTCTGTTCAAGCGCCATCTAC | 0.982 RPM ratio (pull-down/input)
26 | GATGATTGTTCTCCCAGCTGATGAATTTTTGATATCGAGTAAACAAATTTTCCTAATCTTTCTGTTCAAGCGCCATCTAC | 1.17 RPM ratio (pull-down/input)
27 | GATGATTGTTCTCCCAGCTGATGAATTTTTTAGATCGAGTAAACAAATTTTCCTAATCTTTCTGTTCAAGCGCCATCTAC | 0.923 RPM ratio (pull-down/input)
28 | GATGATTGTTCTCCCAGCTGATGAATTGCATTTATCGAGTAAACAAATTTTCCTAATCTTTCTGTTCAAGCGCCATCTAC | 1.77 RPM ratio (pull-down/input)
29 | GATGATTGTTCTCCCAGCTGATGAATTCGTCCCCTCGAGTAAACAAATTTTCCTAATCTTTCTGTTCAAGCGCCATCTAC | 0.772 RPM ratio (pull-down/input)
30 | GATGATTGTTCTCCCAGCTGATGAATTATTCTTGTCGAGTAAACAAATTTTCCTAATCTTTCTGTTCAAGCGCCATCTAC | 1.16 RPM ratio (pull-down/input)
31 | GATGATTGTTCTCCCAGCTGATGAATTTTTATTTTCGAGTAAACAAATTTTCCTAATCTTTCTGTTCAAGCGCCATCTAC | 2.75 RPM ratio (pull-down/input)
32 | GATGATTGTTCTCCCAGCTGATGAATTCCGCCGATCGAGTAAACAAATTTTCCTAATCTTTCTGTTCAAGCGCCATCTAC | 0.721 RPM ratio (pull-down/input)
33 | GATGATTGTTCTCCCAGCTGATGAATTCCTTTTATCGAGTAAACAAATTTTCCTAATCTTTCTGTTCAAGCGCCATCTAC | 0.896 RPM ratio (pull-down/input)
